# Test results from PubChem BioAssay.
# The source made the active and inactive calls.
# Tests used:
# [1] = system: Plasmodium falciparum Sir2 (PF13_0152, Sir2A); assay: Plasmodium falciparum Sir2A binding compounds – biochemical, small-molecule microarray, 635 nm fluorescence, primary screen (AID 1098); conditions: fluorescence 635 nm, higher = more signal;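 further: score merges spot fluorescence intensity with its signal-to-noise ratio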
# [2] = probe aDKK1 binding to arrayed compounds – biochemical, biotinylated probe, 635/667 nm fluorescence, primary screen (AID 1099); conditions: small-molecule microarray, higher = more signal;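 further: score merges 667nm spot fluorescence with signal to noise across triplicate slides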
# [3] = probe aCHRDL2 binding to arrayed compounds – biochemical, biotinylated probe, 635/667 nm fluorescence, primary screen (AID 1100); conditions: small-molecule microarray, higher = more signal
# [4] = change in splice reporter luminescence, either direction, cell-based, HEK293, spliceosome inhibition project, primary screen (AID 1101); conditions: HEK293 splicing luciferase reporter, 24 h, higher = more signal, called active from +8 up or from −8 down;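 further: HEK293 cells carrying a splicing-competent luciferase reporter gene; test concentration not given here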
# [5] = target: Fibroblast growth factor 10 (Homo sapiens) (UniProt O15520); assay: compounds binding fibroblast growth factor 10 – biochemical, small-molecule microarray, 635 nm fluorescence, primary screen (AID 1102); conditions: FGF10 binding, fluorescence 635 nm, higher = more signal
# [6] = system: glycogen synthase kinase-3 (GSK3A per assay name; protocol says GSK3B); assay: compounds binding glycogen synthase kinase-3 – biochemical, small-molecule microarray, 635 nm fluorescence, GSK3A, primary screen (AID 1103); conditions: fluorescence 635 nm, higher = more signal; further: the record names both GSK3A and GSK3B
# [7] = target: Epidermal growth factor receptor (Homo sapiens) (UniProt P00533); assay: compounds binding epidermal growth factor receptor – biochemical, small-molecule microarray, 635 nm fluorescence, primary screen (AID 1104); conditions: EGFR binding, higher = more signal;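 further: score merges 667 nm emission intensity with spot signal to noise over triplicate slides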
# [8] = target: Follistatin-related protein 3 (Homo sapiens) (UniProt O95633); assay: compounds binding follistatin-related protein 3 – biochemical, small-molecule microarray, 635 nm fluorescence, primary screen (AID 1105); conditions: FSTL3 binding, higher = more signal;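 further: score merges emission near 667 nm and signal to noise per printed spot across three slides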
# [9] = target: Dickkopf-related protein 1 (Homo sapiens) (UniProt O94907); assay: small molecules binding DKK1 protein – biochemical, small-molecule microarray, 635 nm fluorescence scan, primary screen (AID 1106); conditions: higher = more signal;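 further: score merges emission near 667 nm with signal to noise over three replicate slides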
# [10] = system: Inhibin beta A chain (activin A); assay: small molecules binding activin A – biochemical, small-molecule microarray, 635 nm fluorescence scan, primary screen (AID 1107); conditions: INHBA, higher = more signal;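 further: mouse activin A protein probed at 4.33 µg/mL on printed slides; score merges bound-protein fluorescence near 667 nm with spot signal-to-noise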
# [11] = system: Human papillomavirus type 1a protein E7 (residues 44-93); assay: small molecules binding HPV E7 44-93 – biochemical, small-molecule microarray, residues 44-93, 635 nm fluorescence, primary screen (AID 1108); conditions: fluorescence 635 nm, higher = more signal;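 further: E7 fragment applied at 1 µg/mL in TBST for 1 h at 4 C; score combines spot fluorescence with its signal to noise ratio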
# [12] = hepatitis C replication reporter changes, two-sided – Huh7 cells, luciferase reporter, HCV replication inhibitor project, primary screen (AID 1109); conditions: Huh7 HCV replicon luciferase reporter, 48 h; higher = more signal;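 further: huh7 hepatoma cells harbouring a luciferase neomycin HCV replicon reporter; luciferase luminescence as measure of HCV replicon replication; test concentration not given here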
# [13] = target: Left-right determination factor 2 (Homo sapiens) (UniProt O00292); assay: small molecules binding LEFTY2 protein – biochemical, small-molecule microarray, 635 nm fluorescence scan, primary screen (AID 1110); conditions: higher = more signal
# [14] = target: Calmodulin-1 (Homo sapiens) (UniProt P0DP23); assay: small molecules binding calmodulin-1 with EGTA – biochemical, small-molecule microarray, Cy5-labelled CALM1, profiling panel (AID 1111); conditions: Cy5-CALM1 binding fluorescence, higher = more signal;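 further: labelled calmodulin applied in Tris saline Tween buffer holding calcium plus EGTA and DTT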
# [15] = target: Calmodulin-1 (Homo sapiens) (UniProt P0DP23); assay: small molecules binding Ca-loaded calmodulin-1 – biochemical, small-molecule microarray, Cy5-labelled CALM1, plus calcium, artefact control for SMM control-protein annotation, profiling panel (AID 1112); conditions: Cy5-CALM1 binding fluorescence, higher = more signal;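 further: score merges spot fluorescence with signal to noise from triplicate slides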
# [16] = probe aWnt5a binding to arrayed compounds – biochemical, biotinylated probe, 635/667 nm fluorescence, primary screen (AID 1113); conditions: small-molecule microarray, higher = more signal;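 further: score merges 667 nm fluorescence intensity with signal-to-noise per printed feature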
# [17] = probe aShh binding to arrayed compounds – biochemical, biotinylated probe, 635/667 nm fluorescence, primary screen (AID 1114); conditions: small-molecule microarray, higher = more signal;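 further: probe is biotin-labelled aShh protein from a stem cell growth factor screen; measures binding of labelled protein to compounds printed on the slide; score merges feature fluorescence at 667 nm with signal-to-noise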
# [18] = probe aNog binding to arrayed compounds – biochemical, biotinylated probe, 635/667 nm fluorescence, primary screen (AID 1115); conditions: small-molecule microarray, higher = more signal;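 further: probe is biotinylated aNog protein used at 0.15 µg/mL for 1 h at 4 C; z-score combines 667 nm fluorescence of each spot with its signal to noise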
# [19] = target: Torsin-1A-interacting protein 1 (Homo sapiens) (UniProt Q5JTV8); assay: compound microarray binding of lysate hLAP1 – cell lysate, small-molecule microarray, COS7 lysate, 635/667 nm fluorescence, primary screen (AID 1116); conditions: 635 nm fluorescence, higher = more signal
# [20] = target: Alpha-bungarotoxin (Bungarus multicinctus) (UniProt P60615); assay: compounds binding labelled alpha-BTX control protein – biochemical, small-molecule microarray, Alexa647 label, 635/667 nm fluorescence, artefact control for SMM control protein annotation, profiling panel (AID 1117); conditions: alpha-BTX-A647 binding fluorescence, higher = more signal
# Alpha-bungarotoxin (Bungarus multicinctus), sequence (P60615 whole entry, looked up): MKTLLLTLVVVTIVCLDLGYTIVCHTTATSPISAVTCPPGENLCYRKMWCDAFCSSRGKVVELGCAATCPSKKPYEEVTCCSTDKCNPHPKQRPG
# Fibroblast growth factor 10 (Homo sapiens), sequence (O15520 whole entry, looked up): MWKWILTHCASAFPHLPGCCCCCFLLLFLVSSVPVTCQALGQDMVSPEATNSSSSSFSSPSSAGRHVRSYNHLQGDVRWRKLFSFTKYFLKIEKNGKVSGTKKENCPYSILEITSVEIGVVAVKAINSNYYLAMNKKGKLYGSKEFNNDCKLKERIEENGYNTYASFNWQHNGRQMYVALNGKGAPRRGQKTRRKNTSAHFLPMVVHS
# Left-right determination factor 2 (Homo sapiens), sequence (O00292 whole entry, looked up): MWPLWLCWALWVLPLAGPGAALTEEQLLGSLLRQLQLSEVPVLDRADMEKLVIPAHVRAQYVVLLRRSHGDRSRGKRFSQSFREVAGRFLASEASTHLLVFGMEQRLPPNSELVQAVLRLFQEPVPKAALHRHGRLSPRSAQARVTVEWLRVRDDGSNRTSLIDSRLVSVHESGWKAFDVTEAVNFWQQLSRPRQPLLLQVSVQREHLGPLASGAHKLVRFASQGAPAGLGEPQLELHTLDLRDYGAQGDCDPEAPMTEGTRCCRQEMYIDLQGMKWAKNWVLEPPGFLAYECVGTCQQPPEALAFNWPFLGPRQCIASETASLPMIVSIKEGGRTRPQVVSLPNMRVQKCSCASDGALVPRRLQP
# Epidermal growth factor receptor (Homo sapiens), sequence (P00533 whole entry, looked up): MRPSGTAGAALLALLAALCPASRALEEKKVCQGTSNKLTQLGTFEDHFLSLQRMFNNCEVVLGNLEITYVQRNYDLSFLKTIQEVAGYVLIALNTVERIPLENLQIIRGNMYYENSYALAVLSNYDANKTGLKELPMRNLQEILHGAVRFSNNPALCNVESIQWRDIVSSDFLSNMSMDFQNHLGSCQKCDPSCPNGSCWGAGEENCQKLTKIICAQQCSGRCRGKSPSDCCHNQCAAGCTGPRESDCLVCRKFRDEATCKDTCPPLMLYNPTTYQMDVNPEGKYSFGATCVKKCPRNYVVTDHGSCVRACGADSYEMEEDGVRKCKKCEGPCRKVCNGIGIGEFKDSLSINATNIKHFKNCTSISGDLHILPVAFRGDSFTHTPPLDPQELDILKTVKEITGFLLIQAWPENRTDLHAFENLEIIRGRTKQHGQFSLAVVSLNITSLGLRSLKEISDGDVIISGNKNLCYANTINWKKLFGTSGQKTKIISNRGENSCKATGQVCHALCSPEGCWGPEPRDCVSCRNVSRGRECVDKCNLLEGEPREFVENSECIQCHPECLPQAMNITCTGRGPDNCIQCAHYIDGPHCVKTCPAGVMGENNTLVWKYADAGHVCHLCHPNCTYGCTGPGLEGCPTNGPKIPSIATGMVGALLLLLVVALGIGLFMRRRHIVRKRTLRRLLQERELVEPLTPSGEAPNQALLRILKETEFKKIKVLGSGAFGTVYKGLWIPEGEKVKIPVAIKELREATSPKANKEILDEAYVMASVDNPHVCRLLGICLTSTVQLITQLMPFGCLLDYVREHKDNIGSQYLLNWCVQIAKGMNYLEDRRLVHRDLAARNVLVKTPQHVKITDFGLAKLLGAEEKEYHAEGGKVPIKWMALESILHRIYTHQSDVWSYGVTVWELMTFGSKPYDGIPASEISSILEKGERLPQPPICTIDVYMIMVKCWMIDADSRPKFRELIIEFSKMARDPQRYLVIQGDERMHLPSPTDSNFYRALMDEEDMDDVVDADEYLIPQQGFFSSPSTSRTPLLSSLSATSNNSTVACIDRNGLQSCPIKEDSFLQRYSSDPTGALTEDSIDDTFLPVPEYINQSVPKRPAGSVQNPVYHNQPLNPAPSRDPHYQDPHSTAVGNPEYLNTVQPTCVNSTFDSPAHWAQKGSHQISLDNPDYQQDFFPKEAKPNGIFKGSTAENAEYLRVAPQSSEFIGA
# Dickkopf-related protein 1 (Homo sapiens), sequence (O94907 whole entry, looked up): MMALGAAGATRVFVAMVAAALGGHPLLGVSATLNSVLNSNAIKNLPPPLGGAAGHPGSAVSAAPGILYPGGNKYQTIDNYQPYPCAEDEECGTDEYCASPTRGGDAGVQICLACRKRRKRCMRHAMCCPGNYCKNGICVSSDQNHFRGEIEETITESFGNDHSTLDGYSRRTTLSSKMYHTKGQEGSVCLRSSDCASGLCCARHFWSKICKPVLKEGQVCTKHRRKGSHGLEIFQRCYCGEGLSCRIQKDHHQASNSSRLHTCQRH
# Follistatin-related protein 3 (Homo sapiens), sequence (O95633 whole entry, looked up): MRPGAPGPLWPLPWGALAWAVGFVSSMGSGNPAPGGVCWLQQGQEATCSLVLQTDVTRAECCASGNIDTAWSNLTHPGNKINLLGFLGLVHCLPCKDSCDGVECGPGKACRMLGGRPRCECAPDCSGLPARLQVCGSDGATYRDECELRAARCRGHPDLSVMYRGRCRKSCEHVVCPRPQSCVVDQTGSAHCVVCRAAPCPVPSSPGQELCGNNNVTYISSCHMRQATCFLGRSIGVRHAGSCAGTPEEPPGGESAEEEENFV
# Torsin-1A-interacting protein 1 (Homo sapiens), sequence (Q5JTV8 whole entry, looked up): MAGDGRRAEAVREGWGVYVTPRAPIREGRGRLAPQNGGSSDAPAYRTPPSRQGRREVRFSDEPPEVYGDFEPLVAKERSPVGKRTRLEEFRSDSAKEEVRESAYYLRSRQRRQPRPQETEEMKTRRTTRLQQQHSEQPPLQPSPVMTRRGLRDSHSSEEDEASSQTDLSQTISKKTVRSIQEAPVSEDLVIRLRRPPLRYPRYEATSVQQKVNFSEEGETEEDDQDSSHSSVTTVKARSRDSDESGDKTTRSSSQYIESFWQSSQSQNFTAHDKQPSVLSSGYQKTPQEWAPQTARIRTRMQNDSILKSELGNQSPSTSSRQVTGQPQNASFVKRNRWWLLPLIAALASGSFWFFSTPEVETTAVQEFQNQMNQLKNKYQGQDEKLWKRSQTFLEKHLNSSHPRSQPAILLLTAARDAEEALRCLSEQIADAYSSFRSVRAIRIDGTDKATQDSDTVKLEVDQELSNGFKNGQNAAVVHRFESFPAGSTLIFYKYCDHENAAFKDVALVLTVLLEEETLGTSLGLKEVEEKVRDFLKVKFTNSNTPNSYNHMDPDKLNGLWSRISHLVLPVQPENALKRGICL
SMILES,composite z-score [1],composite z-score [2],composite z-score [3],z-score [4],composite z-score [5],composite z-score [6],composite z-score [7],composite z-score [8],composite z-score [9],composite z-score [10],composite z-score [11],z-score [12],composite z-score [13],composite z-score [14],composite z-score [15],composite z-score [16],composite z-score [17],composite z-score [18],composite z-score [19],composite z-score [20]
Cc1ccc(S[C@]2(C(=O)NC(C)C)CC(=O)N(C3Cc4ccccc4C3)[C@@H]2c2ccc(CO)cc2)cc1,1.24,-0.786,0.556,-1.15 (inactive),-0.258,-0.106,-0.544,-0.0429,-1.2,-0.215,0.951,-2.01,-0.873,-0.329,-0.603,-0.098,-0.421,-0.315,1.52,1.12
CC(C)CN1C(=O)[C@@]2(Cc3ccccc31)c1ccccc1C(=O)N(C1CCCCC1)[C@H]2c1ccc(CO)cc1,-0.23,0.262,1.02,-1.41 (inactive),-0.706,-1.24,-0.894,-1.34,-1.66,0.977,-0.973,-0.192,-0.841,-0.0258,0.644,-0.0944,-0.0626,0.697,-0.256,-1.06
C[N+](C)(C)CCCCNC(=O)[C@@H]1C[C@@H]2C(=O)N3CCC[C@H]3C(=O)N2[C@@H]1c1cccc(OCCO)c1,0.577,-0.222,-0.0397,0.0434 (inactive),0.455,0.249,0.495,1.45,1.44,0.0648,-0.745,0.0741,1.14,-0.794,0.658,-0.162,-0.0626,-0.0645,1.62,1.16
CO[C@@H]1COC(=O)[C@H](COCc2ccccc2)NC(=O)CC=C[C@@H](C)[C@H](OC)COC(=O)[C@H](COCc2ccccc2)NC(=O)CC=C[C@H]1C,-0.23,-0.466,-0.942,-0.923 (inactive),0.168,0.376,0.48,0.424,0.96,1.51,-0.417,-0.0527,0.644,-0.409,-1.01,-0.0927,-0.0626,-0.349,-0.217,-0.774
CN1C2C=C(c3ccc(CO)cc3)C(C3C(=O)N(C(N)=O)C(=O)C32)C1c1cccs1 (stereo not given),1.41,-0.0009,0.549,-0.795 (inactive),0.25,-0.148,0.136,-0.623,-0.72,1.02,-0.232,0.374,0.217,0.45,0.47,-0.156,-0.0769,0.408,1.24,-1.09
COc1cccc([C@@H]2[C@@H](C)CC[C@H]3C(=O)N(C)[C@@H](C(C)C)C(=O)N23)c1,0.516,-0.22,-0.532,0.223 (inactive),0.266,0.649,0.418,0.472,0.782,0.428,0.148,0.512,0.375,-0.169,-0.562,-0.204,-0.0011,-0.141,1.11,0.0641
CCN1C(C)=C(C(=O)OC)[C@@H](c2ccccc2)N2C(=O)[C@](O)(C(=O)OC)[C@@H](c3ccccc3)C(C(C)=O)=C12,-1.67,0.182,-0.539,-2.82 (inactive),0.799,0.529,0.621,1.04,0.515,1.15,-0.0269,-0.279,0.784,-0.693,-0.0342,-0.0125,-0.262,0.19,0.0025,-0.576
C=CCNC(=O)[C@@H]1[C@H]2C(=O)O[C@H](c3ccccc3)[C@H](c3ccccc3)N2[C@H](c2ccc(OCCO)cc2)[C@@]12C(=O)N(C(=O)OCCOC)c1ccc(C#CC3(O)CCCCCC3)cc12,1.12,0.342,0.375,-0.929 (inactive),0.325,0.871,0.432,0.702,0.125,1.34,0.692,-2.29,0.507,1.82,1.11,0.0267,0.293,0.166,1.2,1.97
[N-]=[N+]=NCc1ccccc1C[C@@]1(C(=O)N2CCOCC2)N=C(c2ccc(OCCCO)cc2)O[C@@H]1c1ccccc1N=[N+]=[N-],1.45,1.41,1.31,-0.531 (inactive),1.42,0.683,-0.11,0.436,-0.433,1.32,0.425,-1.14,-0.139,2.15,1.13,0.208,0.412,1.64,1.74,2.84
CC(=O)NCCCC[C@@H]1NC(=O)[C@@H]2C[C@H](C(=O)NCc3ccc(F)cc3)[C@H](c3cccc(OCCO)c3)N2C1=O,1.02,0.0839,0.0979,0.281 (inactive),0.0733,-0.895,-0.148,-0.488,-0.047,0.101,0.843,-0.0901,-0.0566,-0.286,0.0377,-0.0836,0.0469,-0.183,0.436,-0.86
COC(=O)[C@@]1(Cc2ccccc2)[C@H]2c3cc(C(=O)N4CCCC4)n(CCN4CNCC4=O)c3C[C@H]2CN1C(=O)c1ccccc1,0.0939,0.862,0.904,2.52 (inactive),0.0557,0.77,0.0908,0.47,-0.292,1.05,0.871,-0.857,0.172,1.91,0.265,-0.0519,-0.288,-0.197,0.911,0.98
